NLRP3 yeast inh: NALP3 inflammasome inhibitors in reconstituted yeast, primary screen, luminescence, uHTS | 330,000 compounds, 0.39% hits | inhibition, % at 10 µM | Yeast reconstituted NLRP3/ASC/caspase-1, beta-gal luminescence, 24 h | AID 2825, 2010;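 active = inhibition of 50% or more; inactive = inhibition below 50%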;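 also: plate controls were induced DMSO wells for no effect and uninduced yeast grown without galactose for full effect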
NALP1 inh: NALP1 inflammasome inhibitors in reconstituted yeast, colorimetric, S. cerevisiae, triplicate retest | AID 2071, 2009 | S. cerevisiae NALP1/ASC/caspase-1 growth, X-gal OD620, 72 h | 280,000 compounds, 0.61% hits | inhibition, % at 10 µM; in the data active = inhibition mostly above about 24%, no sharp cut-off; inactive = mostly below about 32%
V-ATPase pH: regulators of yeast V-ATPase proton pumping, primary screen, pHLuorin cytosolic pH fluorescence | 350,000 compounds, 0.37% hits | S. cerevisiae | response, % at 10 µM; in the data active = response mostly above about 7.3%, no sharp cut-off; inactive = mostly below about 5.4%; also: actives read high
TIM10 inh: growth inhibitors of isogenic TIM10 control yeast, primary screen, counter-screen for tim10-1 yeast inhibitor project, luminescence, uHTS; S. cerevisiae TIM10 strain growth, BacTiter-Glo luminescence, 24 h; inhibition, % at 10 µM; 330,000 compounds, 1.4% hits; AID 463195, 2010;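 active = inhibition of 40% or more at the single tested concentration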;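 also: wild-type TIM10 isogenic control strain grown at permissive 25 °C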
tim23-1 inh: growth inhibitors of tim23-1 mutant yeast, primary screen, luminescence, uHTS. S. cerevisiae tim23-1 growth, BacTiter-Glo luminescence, 24 h. inhibition, % at 20 µM. 330,000 compounds, 1.3% hits. AID 463212, 2010;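 active = growth inhibition of the mutant yeast at or above 50%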;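 also: temperature-sensitive mutant grown at 25 °C; plate controls were DMSO-treated mutant yeast for no effect and medium wells lacking yeast for full effect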
tim10-1 inh: growth inhibitors of tim10-1 mutant yeast, primary screen, luminescence, uHTS. S. cerevisiae tim10-1 ts strain growth, BacTiter-Glo, 24 h. 330,000 compounds, 2.2% hits. AID 463190, 2010. inhibition, % at 20 µM;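 active = inhibition of at least 40%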;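 also: mutant grown at 25 °C; 0% = DMSO wells with yeast and 100% = wells holding no yeast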
The depositor's hits bear a star. Sampled rows, rich in hits. Any-hit rate of the full collection: about 4.2%.

How did O=S(=O)(Nc1ccc(-n2cccc2)cc1)c1ccc(F)cc1 do in these assays?
NLRP3 yeast inh: 3; NALP1 inh: 11; V-ATPase pH: 1; TIM10 inh: 16; tim23-1 inh: 27; tim10-1 inh: 17

What do the screens show for `CCOC(=O)Cc1c(C)nc2c(-c3ccc(OC)cc3)c(C)nn2c1C`?
NLRP3 yeast inh: 15; NALP1 inh: 43*; V-ATPase pH: -1; TIM10 inh: 9; tim23-1 inh: -18; tim10-1 inh: 26

How did CC(=O)Nc1ccc(OS(=O)(=O)c2ccccc2C)cc1 do in these assays?
NLRP3 yeast inh: 30; NALP1 inh: -6; V-ATPase pH: -2; TIM10 inh: -4; tim23-1 inh: 9; tim10-1 inh: 6

What do the screens show for `CC(=O)Nc1ccc(NC(=S)NC(=O)C2CCCC2)cc1`?
NLRP3 yeast inh: 1; NALP1 inh: 32*; V-ATPase pH: 0; TIM10 inh: 4; tim23-1 inh: 31; tim10-1 inh: 33

Results for Cc1ccc(C(=O)c2c(C)oc3c2C(=O)C(=O)c2ccccc2-3)cc1 ?
NLRP3 yeast inh: 6; NALP1 inh: -4; V-ATPase pH: 1; TIM10 inh: 23; tim23-1 inh: 38; tim10-1 inh: 22

How did Cc1ccc(N=C2NC(=O)C(CC(=O)O)S2)cc1 (configuration not stated) do in these assays?
NLRP3 yeast inh: 2; NALP1 inh: -2; V-ATPase pH: 22*; TIM10 inh: 2; tim23-1 inh: 10; tim10-1 inh: 0

How did CCCCNC(=O)Nc1ncn[nH]1 do in these assays?
NLRP3 yeast inh: 14; NALP1 inh: 40*; V-ATPase pH: 3; TIM10 inh: -3; tim23-1 inh: 6; tim10-1 inh: 4

How did O=S(=O)(c1ccc(Cl)c(NC(=S)Nc2ccccc2N2CCOCC2)c1)N1CCOCC1 do in these assays?
NLRP3 yeast inh: 26; NALP1 inh: 27; V-ATPase pH: 5; TIM10 inh: 14; tim23-1 inh: 29; tim10-1 inh: 33

How did CCC(C(=O)Nc1cnccn1)c1ccccc1 (configuration not stated) do in these assays?
NLRP3 yeast inh: 22; NALP1 inh: 22*; V-ATPase pH: 1; TIM10 inh: 10; tim23-1 inh: 12; tim10-1 inh: 7

How did CCc1nccn1S(=O)(=O)c1ccc(OC)c(C)c1C do in these assays?
NLRP3 yeast inh: 6; NALP1 inh: 34*; V-ATPase pH: 1; TIM10 inh: 11; tim23-1 inh: 17; tim10-1 inh: 19

What do the screens show for `CCn1c(O)c(N=Nc2ccc3ccccc3n2)c2ccccc21`?
NLRP3 yeast inh: 22; NALP1 inh: 6; V-ATPase pH: -2; TIM10 inh: 18; tim23-1 inh: 15; tim10-1 inh: 16

How did O=C(Nc1ccc(Oc2cccnc2)cc1)C1CCN(Cc2cccc(Cl)c2)CC1 do in these assays?
NLRP3 yeast inh: 25; NALP1 inh: 36*; V-ATPase pH: -3; TIM10 inh: -22; tim23-1 inh: -20; tim10-1 inh: 21

What do the screens show for `O=C1OC(O)c2cccc3cccc1c23` (configuration not stated)?
V-ATPase pH: 3

Results for O=C(O)CCCn1cc(NC(=O)c2cccc(F)c2)cn1 ?
NLRP3 yeast inh: 2; NALP1 inh: 27*; V-ATPase pH: 6; TIM10 inh: -28; tim23-1 inh: 9; tim10-1 inh: 12

What do the screens show for `COc1ccc(C(CC(=O)c2ccc3c(c2)OCO3)C(=O)O)cc1OC` (configuration not stated)?
V-ATPase pH: -2

Results for COc1cc(/C=C2\SC(=S)N(NS(=O)(=O)c3ccc(C)cc3)C2=O)cc(OC)c1OC ?
NLRP3 yeast inh: 12; NALP1 inh: 18; V-ATPase pH: 6; TIM10 inh: 12; tim23-1 inh: 27; tim10-1 inh: 9

How did CC(Oc1ccc(Cl)cc1Cl)C(=O)NCCCN1CCOCC1 (configuration not stated) do in these assays?
NLRP3 yeast inh: 19; NALP1 inh: 41*; V-ATPase pH: 1; TIM10 inh: -39; tim23-1 inh: 3; tim10-1 inh: -21

How did COCc1ccc(C(=O)N2CCCC(N3CCN(c4ccc(F)cc4)CC3)C2)o1 (configuration not stated) do in these assays?
NLRP3 yeast inh: 17; NALP1 inh: -5; V-ATPase pH: -2; TIM10 inh: 16; tim23-1 inh: 10; tim10-1 inh: -11

Results for OCCN1CCN(CC(O)COc2ccc3c(c2)OCO3)CC1 (configuration not stated) ?
NLRP3 yeast inh: 11; NALP1 inh: 4; V-ATPase pH: 2; TIM10 inh: -4; tim23-1 inh: -14; tim10-1 inh: -2

What do the screens show for `Cc1ccc(S(=O)(=O)N2CCCCC2)cc1C(=O)Nc1ccc(S(=O)(=O)Nc2ncccn2)cc1`?
NLRP3 yeast inh: 8; NALP1 inh: 0; V-ATPase pH: 0; TIM10 inh: -6; tim23-1 inh: 18; tim10-1 inh: 12

How did Cc1nn(C)c(C)c1/C=C/C(=O)c1ccc(Cl)cc1Cl do in these assays?
NLRP3 yeast inh: 17; NALP1 inh: 9; V-ATPase pH: 0; TIM10 inh: 20; tim23-1 inh: 46; tim10-1 inh: -21

What do the screens show for `COCCNC(=O)CSc1nnc(-c2ccccc2F)n1Cc1ccccc1`?
NLRP3 yeast inh: -8; NALP1 inh: 4; V-ATPase pH: 1; TIM10 inh: 23; tim23-1 inh: -7; tim10-1 inh: 19

How did CCCN1CCN(CCCNC(=O)C(CC)n2nc(C)n3c(cc4occc43)c2=O)CC1 (configuration not stated) do in these assays?
NLRP3 yeast inh: 8; NALP1 inh: 19; V-ATPase pH: 0; TIM10 inh: 3; tim23-1 inh: 8; tim10-1 inh: 22

How did COc1ccc(C)cc1S(=O)(=O)N(C)CC(=O)N1CCN(C)CC1 do in these assays?
NLRP3 yeast inh: 6; NALP1 inh: 40*; V-ATPase pH: -1; TIM10 inh: 12; tim23-1 inh: 10; tim10-1 inh: 13

Results for C=C(C)CNC(=S)N/N=C/c1ccc([N+](=O)[O-])cc1 ?
NLRP3 yeast inh: 21; NALP1 inh: 32*; V-ATPase pH: 1; TIM10 inh: -41; tim23-1 inh: -9; tim10-1 inh: -16

Results for CCCC(=O)Nc1ccc(S(=O)(=O)N2CCC(c3nc4ccccc4[nH]3)CC2)cc1 ?
NLRP3 yeast inh: -2; V-ATPase pH: 20*; TIM10 inh: -5; tim23-1 inh: 4; tim10-1 inh: -13

Bioassay records from PubChem.
